# Laboratory results as given in PubChem BioAssay (NCATS).
# Where “and” joins values, the source holds several entries; their conditions need not be identical. Equal entries are not always repeated. Records with an inconclusive call do not appear. Where a call stands in place of a potency, no number is given. Unmarked numbers belong to inactive results. Calls of active or inactive are those of the source. Unless noted, the call rests on the fitted dose curve.
# Tests used:
# [1] = target: Bile acid receptor (Homo sapiens) (UniProt Q96RI1); experiment: qHTS assay for small molecule antagonists of farnesoid X receptor signaling (AID 588526)
# Procedure, shortened: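 Concentration-response titrations were fitted to the Hill equation for half-maximal inhibition and maximal response, with data normalised to 50 uM chenodeoxycholic acid and DMSO control wells. Cells: FXR-UAS-bla HEK293T, dialyzed FBS.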
# [2] = target: Peroxisome proliferator-activated receptor delta (Homo sapiens) (UniProt Q03181); experiment: qHTS assay for small molecule antagonists of peroxisome proliferator-activated receptor delta signaling (AID 588535; active means well fitted inhibition curve with a large enough effect in the signal ratio, with a control signal flat, not every such curve was filed as active; the % refers to the signal ratio)
# Procedure, shortened: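 Reporter: UAS-bla under PPAR-delta response element, HEK293T host. Medium: 2% charcoal/dextran FBS. Dosing: titration, 18 hrs, 37 C. Detection: CCF4, 2 hrs RT, 405 ex/460 and 530 em.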
# [3] = target: Thyroid hormone receptor beta (Homo sapiens) (UniProt P10828); experiment: qHTS assay for small molecule antagonists of thyroid hormone receptor beta signaling (AID 588547; active means well fitted inhibition curve with a large enough effect in the signal ratio, with a control signal flat, not every such curve was filed as active; the % refers to the signal ratio;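 further: cells stimulated with 0.4 nM T3 agonist during compound exposure; series mostly up to about 77 µM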); details: TR-UAS-bla HEK293, beta-lactamase ratio, antagonist mode, 18 h
# Procedure, shortened: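 TR-UAS-bla GripTite HEK293 cells in 2% charcoal/dextran FBS medium were preincubated 4 h at 37 C, given compound (0.59 nM to 92 uM) plus 0.4 nM T3 (final) for 18 h, then CCF4 for 2 h at RT; Hill fit gave IC50.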
# [4] = qHTS assay for small molecule agonists of the antioxidant response element (ARE) signaling pathway (AID 651741; active means well fitted activation curve with a large enough effect in the signal ratio; the % refers to the signal ratio; further: potency means the concentration at half of the fitted maximal effect)
# Procedure, shortened: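 Compounds in DMSO are pinned onto HepG2 ARE-bla cells (2,000/well) that were preincubated 5 h; plates stay 16 h at 37 C, then beta-lactamase activity is detected with LiveBLAzer B/G substrate by fluorescence.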
# [5] = qHTS assay for small molecule activators of the nuclear factor-kappa B (NF-kB) signaling pathway (AID 651749; active means well fitted activation curve with a large enough effect in the signal ratio; the % refers to the signal ratio; further: series mostly up to about 77 µM); details: NF-kB-bla ME-180 cells, beta-lactamase FRET ratio, 16 h; activation: stronger effect = higher value
# Procedure, shortened: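 Screening used 2,000 ME-180 reporter cells per well exposed to pinned compound (23 nL) or DMSO; after 16 hr at 37C, beta-lactamase expression under NF-kB control was assessed through FRET.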
# [6] = target: Glucocorticoid receptor (Homo sapiens) (UniProt P04150); experiment: qHTS assay for small molecule antagonists of glucocorticoid receptor signaling (AID 588533; active means well fitted inhibition curve with a large enough effect in the signal ratio, with a control signal flat, not every such curve was filed as active; the % refers to the signal ratio;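 further: cells stimulated with 2 nM dexamethasone as agonist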; further: potency means the concentration at half of the fitted maximal effect)
# Procedure, shortened: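 Antagonist-mode qHTS: compound titrations added to GRE-bla HeLa cells, then dexamethasone 2 nM final; 18 h, 37 C. CCF4 FRET fluorescence normalized to dexamethasone and DMSO; IC50 from Hill fit.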
# Chain of Bile acid receptor (Homo sapiens) (Q96RI1 whole entry, looked up): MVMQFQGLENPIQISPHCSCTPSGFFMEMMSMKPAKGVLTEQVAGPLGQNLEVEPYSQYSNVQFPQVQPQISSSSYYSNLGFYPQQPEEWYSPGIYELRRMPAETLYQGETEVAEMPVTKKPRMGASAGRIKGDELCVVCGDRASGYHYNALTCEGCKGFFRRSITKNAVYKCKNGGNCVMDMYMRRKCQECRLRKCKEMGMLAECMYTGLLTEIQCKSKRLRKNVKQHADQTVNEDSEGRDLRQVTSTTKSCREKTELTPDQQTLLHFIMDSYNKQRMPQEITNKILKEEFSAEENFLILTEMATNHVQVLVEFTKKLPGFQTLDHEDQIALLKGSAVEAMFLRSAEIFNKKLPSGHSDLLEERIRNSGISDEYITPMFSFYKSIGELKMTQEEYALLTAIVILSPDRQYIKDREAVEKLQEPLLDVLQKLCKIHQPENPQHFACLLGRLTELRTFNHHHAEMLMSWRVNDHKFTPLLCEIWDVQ
# Chain of Thyroid hormone receptor beta (Homo sapiens) (P10828 whole entry, looked up): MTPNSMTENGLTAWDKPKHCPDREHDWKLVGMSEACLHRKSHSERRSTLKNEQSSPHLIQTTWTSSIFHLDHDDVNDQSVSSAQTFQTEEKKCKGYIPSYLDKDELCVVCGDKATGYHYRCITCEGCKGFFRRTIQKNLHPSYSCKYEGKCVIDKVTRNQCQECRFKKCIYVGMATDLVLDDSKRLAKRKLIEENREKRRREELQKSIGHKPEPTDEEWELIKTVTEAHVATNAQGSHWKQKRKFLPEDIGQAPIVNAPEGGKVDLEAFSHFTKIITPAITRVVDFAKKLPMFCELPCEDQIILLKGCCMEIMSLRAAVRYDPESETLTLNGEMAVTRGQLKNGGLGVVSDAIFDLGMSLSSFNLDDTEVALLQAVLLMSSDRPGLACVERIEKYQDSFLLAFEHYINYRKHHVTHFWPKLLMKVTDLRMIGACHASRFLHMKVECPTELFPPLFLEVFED
# Chain of Glucocorticoid receptor (Homo sapiens) (P04150 whole entry, looked up): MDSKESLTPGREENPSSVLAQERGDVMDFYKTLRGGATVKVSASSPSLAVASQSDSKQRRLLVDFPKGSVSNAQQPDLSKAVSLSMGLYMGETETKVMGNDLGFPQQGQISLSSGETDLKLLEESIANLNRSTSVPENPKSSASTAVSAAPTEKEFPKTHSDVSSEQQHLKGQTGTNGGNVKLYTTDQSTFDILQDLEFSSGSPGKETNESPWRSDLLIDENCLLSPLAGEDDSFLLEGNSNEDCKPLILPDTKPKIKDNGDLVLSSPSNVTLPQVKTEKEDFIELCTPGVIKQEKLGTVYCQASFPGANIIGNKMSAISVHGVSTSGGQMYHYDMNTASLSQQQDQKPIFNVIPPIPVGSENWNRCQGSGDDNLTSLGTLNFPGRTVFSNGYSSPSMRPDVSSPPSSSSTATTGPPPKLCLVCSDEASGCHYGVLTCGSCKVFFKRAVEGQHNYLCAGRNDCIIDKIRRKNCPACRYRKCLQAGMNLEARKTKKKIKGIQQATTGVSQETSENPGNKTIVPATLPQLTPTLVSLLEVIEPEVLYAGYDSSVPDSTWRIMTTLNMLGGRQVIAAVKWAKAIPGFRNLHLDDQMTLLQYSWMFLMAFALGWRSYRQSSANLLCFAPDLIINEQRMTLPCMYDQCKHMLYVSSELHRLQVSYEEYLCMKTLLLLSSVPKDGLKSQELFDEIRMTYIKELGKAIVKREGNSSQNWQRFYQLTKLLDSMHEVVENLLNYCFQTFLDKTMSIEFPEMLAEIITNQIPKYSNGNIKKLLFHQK
# Chain of Peroxisome proliferator-activated receptor delta (Homo sapiens) (Q03181 whole entry, looked up): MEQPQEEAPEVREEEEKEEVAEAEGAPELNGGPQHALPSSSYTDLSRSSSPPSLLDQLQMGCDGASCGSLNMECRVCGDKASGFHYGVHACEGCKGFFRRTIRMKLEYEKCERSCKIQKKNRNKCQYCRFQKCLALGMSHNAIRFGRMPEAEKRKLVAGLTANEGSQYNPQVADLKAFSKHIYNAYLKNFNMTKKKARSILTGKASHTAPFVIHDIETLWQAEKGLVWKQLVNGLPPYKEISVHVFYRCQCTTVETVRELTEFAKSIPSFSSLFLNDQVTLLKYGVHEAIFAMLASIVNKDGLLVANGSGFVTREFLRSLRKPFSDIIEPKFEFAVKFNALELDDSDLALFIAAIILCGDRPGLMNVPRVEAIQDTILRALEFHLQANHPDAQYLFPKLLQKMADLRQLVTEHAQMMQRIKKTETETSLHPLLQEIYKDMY
smiles,measurement,setting,value
CN(C)CCOCCN(C)C,Potency,[1],inactive
same,Potency,[2],inactive
same,activity change % (negative = inhibition),[3],-4.05%
same,Potency,[4],inactive
same,activation,[5],0.657%
NC(=O)Cc1cccc2ccccc12,Potency,[1],inactive
same,Potency,[6],inactive
same,Potency,[2],inactive
CC(C)CCCCCCCCCCCCCCC(=O)O,Potency,[6],inactive
same,Potency,[2],inactive
same,activation,[5],-0.531%
CCCCCCCC/C=C\CCCCCCCCO,Potency,[2],inactive
same,activity change % (negative = inhibition),[3],-5.71%
same,Potency,[4],inactive
COC(OC)(C(=O)c1ccccc1)c1ccccc1,Potency,[6],inactive
same,Potency,[2],inactive
same,activity change % (negative = inhibition),[3],-4.01%
same,activation,[5],0.121%
COc1cc(Cl)c(OC)cc1N,Potency,[6],inactive
same,Potency,[2],inactive
O=C(O)c1cc(O)c2ccccc2c1O,Potency,[6],44.7 µM (active)
same,Potency,[4],7.7 µM (active)
CCCCCCCCCCCCCCN(C)C,Potency,[6],inactive
CCCCC(CC)CN1C(=O)C2C3C=CC(C3)C2C1=O (configuration not stated),activity change % (negative = inhibition),[3],4.69%
CCCCCCCC[Si](OCC)(OCC)OCC,Potency,[6],inactive
same,Potency,[2],inactive
same,activity change % (negative = inhibition),[3],3.89%
same,Potency,[4],inactive
same,activation,[5],1.32%
CCCCCCCCCC(=O)OC,Potency,[1],inactive
same,activation,[5],0.17%
CCC(O)OCCCOC (configuration not stated),Potency,[6],inactive
same,activity change % (negative = inhibition),[3],-6.47%
same,Potency,[4],inactive
same,activation,[5],1.22%
COC(=O)c1ccc(CNS(C)(=O)=O)cc1S(=O)(=O)NC(=O)Nc1nc(OC)cc(OC)n1,Potency,[6],inactive
same,activation,[5],1.5%
CCCCC(CC)COC(C)=O (configuration not stated),Potency,[6],inactive
same,Potency,[2],inactive
same,Potency,[4],inactive
same,activation,[5],-1.18%
COC(=O)CSc1cc(N=c2sc(=O)n3n2CCCC3)c(F)cc1Cl,Potency,[1],inactive
O=C(c1ccccc1)c1ccc(O)c(O)c1O,Potency,[6],inactive
same,Potency,[2],inactive
C=CC(=O)OCCOc1ccccc1,Potency,[6],inactive
same,activity change % (negative = inhibition),[3],-3.52%
CCCC/C=C\CCCCCCCCCC=O,Potency,[1],inactive
same,activation,[5],-0.297%
CCCCCCCC/C=C\CCCCCCCC(=O)OC,Potency,[2],inactive
same,activation,[5],-2.39%
CC(C)Nc1nc(N)nc(Cl)n1,activity change % (negative = inhibition),[3],-8.47% and 11%
same,Potency,[4],inactive
same,activation,[5],0.272% and 0.556%
COCCOCCOCCO,Potency,[6],inactive
same,Potency,[2],inactive
CC1=CC(=O)CC(C)(C)C1,Potency,[6],inactive
same,activity change % (negative = inhibition),[3],1.58%
CCCCCCCCCCCCCCC,Potency,[6],inactive
same,Potency,[2],inactive
same,activity change % (negative = inhibition),[3],5.8%
same,activation,[5],-1.21%
CCOC(=O)C(C)Oc1ccc(Oc2nc3ccc(Cl)cc3o2)cc1 (configuration not stated),Potency,[2],inactive
same,activation,[5],2.54%
CCCCCCCCCCCCc1ccccc1,Potency,[1],inactive
same,Potency,[2],inactive
same,Potency,[4],inactive
CCOC(=O)NCCOc1ccc(Oc2ccccc2)cc1,Potency,[1],inactive
same,Potency,[2],inactive
same,Potency,[4],30.6 µM (active)
same,activation,[5],2.75%
C=C(C)C(=O)OCCOCCOCCOC(=O)C(=C)C,Potency,[6],inactive
same,activity change % (negative = inhibition),[3],-12.3%
same,Potency,[4],inactive
same,activation,[5],-1.62%
CC(C)CC(C)(O)C#CC(C)(O)CC(C)C (configuration not stated),Potency,[6],inactive
same,activity change % (negative = inhibition),[3],20.8%
same,Potency,[4],inactive
same,activation,[5],-0.882%
CC(=O)c1c(C)c([N+](=O)[O-])c(C(C)(C)C)c([N+](=O)[O-])c1C,Potency,[6],inactive
same,Potency,[2],inactive
same,activity change % (negative = inhibition),[3],11%
CCOCCOCCOCCO,Potency,[1],inactive
same,activity change % (negative = inhibition),[3],8.91%
same,Potency,[4],inactive
same,activation,[5],-1.33%
CCCCCCCCCCCC[N+](C)(C)C,Potency,[6],inactive
same,Potency,[2],inactive
same,activation,[5],-3.69%
O=C=NC1CCC(CC2CCC(N=C=O)CC2)CC1 (configuration not stated),Potency,[4],inactive
CCOCCOCCOCC,Potency,[6],inactive
same,Potency,[2],inactive
same,activity change % (negative = inhibition),[3],-11.8%
same,activation,[5],-0.223%
O=[N+]([O-])c1ccc(O)cc1C(F)(F)F,Potency,[2],inactive
same,Potency,[4],34.4 µM (active)
CC(C)(N=C=O)c1cccc(C(C)(C)N=C=O)c1,Potency,[6],inactive
same,Potency,[2],inactive
same,activity change % (negative = inhibition),[3],-9.67%
same,Potency,[4],inactive
same,activation,[5],-0.946%
CC(C)CCCCOC(=O)c1ccccc1C(=O)OCCCCC(C)C,Potency,[6],inactive
same,activation,[5],-2.54%
